From PubChem BioAssay
The sample as a whole holds a higher share of hits than the screen did.
TTR transcr act = increases transthyretin transcription; activation, % at 16.7 µM; 1.3% of 92,000 active; SH-SY5Y TTR promoter Gaussia luciferase, luminescence; 100% = recombinant luciferase protein wells;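 active = activation above the mean of all tested compounds plus 3 SD, cut at about 9.5% in these data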;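 also: cells exposed to compounds for one day before reading; 0% = median of all test compound wells on the plate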
TTR inh HuH7 = HuH7 TTR transcription inhibition, counter-screen; shares compounds with TTR transcr act; HuH7 TTR promoter-Gaussia luciferase reporter, luminescence; inhibition, % at 16.7 µM; 4% of 1,100 active; AID 1117279;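 active = average inhibition above the solvent-only control wells' mean plus 3 SD, cut at about 15% in these data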;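 also: 0% = cells with DMSO only and 100% = cells with inhibitor control FD; inhibitors lower well luminescence so higher value means more inhibition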
TTR up confirm = confirmation of human transthyretin transcription activators | SHSY5Y TTR promoter Gaussia luciferase, luminescence; 100% = purified Lucia enzyme wells, no cells | activation, % at 16.7 µM | shares compounds with TTR transcr act | 1,100 tested, under 10 active;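 active = mean activation above a set limit taken from the earlier primary screen, cut at about 11% in these data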;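 also: 0% = DMSO-treated cells and 100% = recombinant Lucia luciferase without cells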
Active calls of the source: *; / = no result given.

SMILES	TTR transcr act	TTR inh HuH7	TTR up confirm
CCCCCCCCN1C(=O)[C@@H](CC(=O)NCc2cccc(C(F)(F)F)c2)C[C@@]2(C(=O)OC)C1=C[C@H](COCc1ccccc1)O[C@@H]2C	1	/	/
CCc1cc(=O)oc2cc(OCC(=O)NCCCn3ccnc3)c(Cl)cc12	-1	/	/
CN1CCN(C2=C(Cl)C(=O)N(CCc3ccccc3)C2=O)CC1	5	/	/
Cc1ccc(NC(=O)c2cc(S(=O)(=O)N3CCCC3)c[nH]2)c(C)c1	-1	/	/
Nc1ncnc2c1ncn2CCN1CCOCC1	13*	-5	0
CNC(C)C(=O)NC(C(=O)N1CCCC1C(=O)Nc1cccc2ncccc12)C(C)C (centres undefined)	-1	/	/
C=CCOC(=O)C1C(=O)CC(C)(O)C(C(=O)OCC=C)C1c1ccc(N(C)C)cc1 (centres undefined)	25*	-10	0
Cc1ccc(CC(=O)NCc2ccc3c(c2)OCO3)cc1	-1	/	/
N/C(=N\OC(=O)c1cccnc1)c1ccc(Cl)cc1Cl	0	/	/
COC(=O)[C@]12C[C@H](CC(=O)NCc3ccc(OC)c(OC)c3)C(=O)N(CCC3=CCCCC3)C1=C[C@H](C1CCCC1)O[C@@H]2C	1	/	/
FC(F)(F)c1ccc2nc(CNc3nc(N4CCOCC4)nc4c3ncn4-c3ccsc3)[nH]c2c1	2	/	/
O=C(Nc1ccccc1)c1cc([N+](=O)[O-])ccc1NCc1cccnc1	0	/	/
O=C(O)c1ccc(-n2nnnc2SCc2ccccc2F)cc1	0	/	/
Cc1cc2c(s1)c1cnn(Cc3c(Cl)ccc(C)c3F)c(=O)c1n2C	-1	/	/
C[C@H]1CN([C@@H](C)CO)S(=O)(=O)c2ccc(Br)cc2O[C@H]1CN(C)C(=O)CN(C)C	-1	/	/
O=C(CSc1oc(-c2ccco2)nc1S(=O)(=O)c1ccccc1)NCC1CCCO1 (centres undefined)	12*	-7	0
CCCCOCCCNC(=O)C[C@@H]1C(=O)N(CCc2ccc(Cl)cc2)C2=CCCCC[C@]21C(=O)OC	2	/	/
Cc1cccc(-c2noc(-c3ccoc3C)n2)c1	3	/	/
COc1ccc(O)c(/C=N/NC(=O)CSc2nnc(C)n2-c2ccccc2)c1	11*	-17	1
COC(=O)[C@]12C[C@H](CC(=O)NCc3ccc(OC)c(OC)c3)C(=O)N(Cc3ccc4c(c3)OCO4)C1=C[C@H](C(C)C)O[C@@H]2C1CC1	0	/	/
CCOC(=O)N1CCN(C(=O)C[C@H]2C[C@@]3(C(=O)OC)C(=C[C@H](C(C)C)O[C@@H]3C3CC3)N(Cc3cccc4ccccc34)C2=O)CC1	-1	/	/
CN(Cc1ccccc1)C(=O)C1CCCN(Cc2cccc(Cl)c2)C1 (centres undefined)	-2	/	/
CSc1ncccc1C(=O)OCc1c(F)cccc1Cl	0	/	/
O=C(NCc1ccccc1)C1c2ccccc2OCC(=O)N1Cc1ccc2c(c1)OCO2 (centres undefined)	1	/	/
COc1ccccc1C(=O)Nc1cccc(SC)c1	0	/	/
SMILES	TTR transcr act	TTR inh HuH7	TTR up confirm
Cc1ccc(S(=O)(=O)n2c3ccc(Cl)cc3c3nc(C)sc32)cc1	18*	-13	0
O=C(O)CCN1C(=O)NC2(CCCC2)C1=O	17*	/	/
O=C(Nc1nc2ccccc2s1)c1ccc(N2CCCCC2)c([N+](=O)[O-])c1	-4	/	/
O=S1(=O)c2ccc(Br)cc2OC[C@@H](c2ccccc2)N1Cc1cn(CCC2OCCCO2)nn1	-1	/	/
CSc1nnnn1-c1ccc(C)c(Cl)c1	0	/	/
CCOc1ccc(CCNC(=O)c2cc3sccc3n2Cc2ccccc2)cc1OCC	-1	/	/
COCCCNCCCCOc1ccc(OCc2ccccc2)cc1	34*	-11	0
COc1c(O)cccc1[C@@H](O)C1CCN(CCc2ccc(F)cc2)CC1	70*	-4	0
C#CCNC(=O)C[C@@H]1C(=O)N2CCCC3=C2[C@@]1(C(=O)OCC)CCC3	4	/	/
Cc1cc2c(NC(=O)CCCC(=O)O)cccc2nn1	10*	-11	-1
Cc1onc(-c2c(F)cccc2Cl)c1C(=O)OCC(=O)NC(c1ccccc1)c1ccccc1	-2	/	/
Cc1cccc(NS(=O)(=O)c2ccc3c(c2)NC(=O)CC(=O)N3)c1	13*	-11	-1
O=C1[C@H]2[C@@H](/C=C/c3ccccc3)N3C(=O)CN(CC4CC4)C(=O)[C@@]3(Cc3ccccc3)[C@H]2C(=O)N1c1ccccc1	-1	/	/
CCCCC[C@H]1CN(Cc2ccccc2)C(=O)[C@@H]1CC(=O)NCc1ccc(OC)cc1	-3	/	/
Cc1ccc(-c2cc(C#N)c3n(c2=O)CCC3)cc1	-1	/	/
CC1CCN(c2c(NCC3CCC(C(=O)NCc4ccccc4)CC3)c(=O)c2=O)CC1 (centres undefined)	-1	/	/
O=C(Nc1ccc(F)cc1)Nc1c(-c2ccc(C(F)(F)F)cc2)nc2ncccn12	-3	/	/
C[C@@]12C(=O)N(CCO)CC(=O)N1[C@H](/C=C/c1ccccc1)[C@@H]1C(=O)N(c3ccccc3)C(=O)[C@@H]12	23*	-3	0
CC(C)(C)NC(=O)CCCSc1nc2ccccc2s1	-1	/	/
